Measured values: the supplement of paper PMC6555819

Assays:
Assay in all cases: PBM binding z-score (relative to random genomic background probes); higher = stronger binding; sequences stand for … in GC…GCGATTGACAGCGTAGAATGAAGG
[1] = test system: RARb homodimer (NR concentration 270 nM)
Summary of the method: (§1)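 For binding z-scores, the reference was random background probes on custom Agilent 4×180K protein-binding microarrays. These arrays were incubated 1 h with ligand-free nuclear receptor dimers in PBS pH 7.4, 2% milk, 0.02% Triton X-100, 1 mM DTT, 0.2 mg/mL BSA and 0.4 mg/ml salmon testes DNA. Fluorescence was scanned after antibody detection of each partner (one per run) and regression-normalized.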

[2] = test system: RARg:RXRa (NR concentration 270 nM, RXRa partner concentration 90 nM)
Summary of the method: as §1

[3] = test system: RARg homodimer (NR concentration 270 nM)
Summary of the method: as §1

[4] = test system: RXRa DBDmut IVT, anti-RXR (DBD mutation: RXRa K156A/R161A, NR concentration 90 nM)
Summary of the method: as §1

[5] = test system: RXRa homodimer (NR concentration 180 nM)
Summary of the method: as §1

[6] = test system: THRa:RXRa (NR concentration 90 nM, RXRa partner concentration 90 nM)
Summary of the method: as §1

[7] = test system: THRa homodimer (NR concentration 90 nM)
Summary of the method: as §1

[8] = test system: VDR homodimer (NR concentration 270 nM)
Summary of the method: as §1

Sequence | PBM binding z-score [1] | PBM binding z-score [2] | PBM binding z-score [3] | PBM binding z-score [4] | PBM binding z-score [5] | PBM binding z-score [6] | PBM binding z-score [7] | PBM binding z-score [8]
GATACAGGGTCAAGGCCAGAGAACGCGTATTGAT | 3.34 | 5.35 | 5.23 | 2.64 | 6.11 | 3.3 | 1.3 | 1.59
TCTATTAGTTGATTAGGGCAACCGGAACAGCGGA | 0.786 | 0.516 | 0.529 | 1.16 | 0.673 | 0.816 | 0.261 | 0.547
CAAACTAGGTCAAACGTCAAAGTCGAGCCAACCA | 2.99 | 4.6 | 4.53 | 2.28 | 4.16 | 3.13 | 0.831 | 1.04
CCTCGGAGGACAACAGGAGGTCAGACCTGCCAGA | 3.55 | 3.39 | 3.43 | 0.289 | 1.93 | 2.83 | 1.02 | 1.25
CAAACTAGGTCAACGGTCAAAGTCGAGCCAACCA | 3.76 | 4.94 | 5.4 | 2.12 | 4.02 | 3.14 | 1.31 | 1
AATACAGGGTCATCGTAGGCCAGCGTACGCACAG | 3.68 | 5.61 | 4.89 | 2.94 | 6.47 | 4.79 | 1.37 | 3.03
AGTCAAAGTGCACTAGGTAACGTAAGATTCAGCT | 0.614 | 0.916 | 1.26 | 0.965 | 0.453 | 0.43 | -0.285 | 0.442
GCTGCTACGTCAGGTTGGTCAGCTAACGGGTACG | -0.00672 | -0.503 | -0.278 | -0.049 | -0.469 | -0.38 | -0.55 | -0.226
ACTCCGAGGACAAAGGTCAGAGCTACGCCAGTGA | 4.47 | 6.28 | 5.92 | 1.97 | 6.11 | 4.27 | 2.29 | 1.67
AGAACGAGGTTAAGATCAGGGAAACAGAATACAT | 1.12 | 2.15 | 1.62 | 1.03 | 2.45 | 2.36 | 0.55 | 0.771
CCTACTGGGCCATTCAGAAGTCATTGATCATATG | -0.105 | 0.0962 | 0.226 | -0.00725 | -0.479 | -0.404 | -0.643 | -0.285
GCTGCTAGGTCAGGTTGGTCAGCTTACGGGTACG | 2.84 | 2.41 | 3.46 | 0.504 | 0.756 | 1.8 | 0.808 | 0.197
TGAATGAGGTTATAAGATCAAGGAACGTTGCAAA | 0.308 | 1.58 | 0.824 | 0.325 | 2.15 | 1.84 | 0.279 | 0.367
CCTCGGAGTACAGAAGGTCAGAGCTGTCCGCTTT | 3.15 | 2.77 | 2.95 | 0.9 | 2.37 | 2.3 | 0.111 | 0.59
TCTTGTAGATCAAAGGTTAACAAAGCCGAAGCCT | 1.66 | 1.93 | 1.09 | 0.706 | 3.2 | 1.32 | -0.41 | -0.185
ACATGTAGGTTATCGGGTCATTCAGTTTGCGCAT | 3.23 | 3.35 | 2.41 | 1.87 | 3.6 | 3.32 | 3.05 | 4.06
ATCTCTAGGTAAAAGTTCCGTGAATCCCGAGGAT | -0.157 | 0.0505 | 0.279 | 0.162 | 0.162 | 0.383 | 0.302 | 0.13
CCTATGAGTTGACCATAAGGGCAACCGAAGCTCG | 1.98 | 2.18 | 1.09 | 0.755 | 0.985 | 2.49 | 1.04 | 0.847
CTCGAAAGGTCGTGCTCAGGTGCGTATACCAAAC | 2.4 | 4.1 | 3.38 | 2.27 | 4.39 | 2.69 | 0.271 | 1.45

Sequence | PBM binding z-score [1] | PBM binding z-score [2] | PBM binding z-score [3] | PBM binding z-score [4] | PBM binding z-score [5] | PBM binding z-score [6] | PBM binding z-score [7] | PBM binding z-score [8]
CGTCCAAGGTCAGCAGGTCAGTAAAAGCGACGTG | 4.97 | 6.32 | 6.68 | 2.49 | 5.07 | 3.97 | 2.48 | 1.81
GCGACTGGGGCAAAGCAGGTTTCCATAAGGTTGG | -0.0206 | -0.174 | -0.133 | 0.157 | -0.342 | 1.21 | -0.028 | -0.34
ATCTCTAGGTAAAAGTTCAGTGATTCCCGAGGAT | 2.44 | 1.69 | 2.11 | 0.773 | 1.47 | 1.2 | 0.435 | 1.8
TGTCCAAGTTCAAAGGTAACGTAAGTATCCACAC | 2.25 | 4.05 | 3.45 | 4.24 | 5.21 | 3.05 | 0.0637 | 4.33
GCGACTGGGGCAAAGCAGGTTACCCTAAGGTTGG | 0.988 | 0.329 | 0.427 | -0.421 | 0.394 | 2.85 | 0.12 | -0.641
CCAGACAGGTGAACGGTAACTCAGTCTGGTACGC | 0.435 | 0.292 | 0.535 | -0.0435 | 0.416 | 0.0165 | -0.646 | -0.453
GCATATAGGTAATACAAGCTGAAAGTCCGATTGT | -0.29 | 0.165 | 0.41 | 0.344 | 0.524 | -0.299 | -0.467 | -0.000967
TCTGCTAGGTCAACGATGTTCAGCTAATCTGCTA | 2.97 | 3.73 | 4.24 | 1.03 | 2.47 | 2.73 | 0.88 | -0.288
CCTACTGGACCAAAAAGGTCATTGATGCCGATAA | 4.26 | 4.54 | 4.04 | 1.08 | 5.04 | 3.33 | 1.43 | 3.2
CCTCCAAGGTCAAGGTCAGTGAAAGAGACTCGAA | 5.05 | 6.52 | 7.43 | 3.49 | 6.09 | 4.18 | 3.64 | 2.98
ACTATTAGTTGACTTTGGGCAACCGATACGACGC | 0.274 | 0.43 | 0.635 | 0.79 | 0.476 | 0.55 | 0.0342 | 0.298
ATCTCTAGGTAACTAGTTCAGTGAAAGAGAGGAC | 0.47 | 0.193 | 0.685 | -0.215 | 0.0901 | 0.996 | 0.507 | 0.877
CCTTACGGGTCACGAGGTTATCGCACGACGAGCG | 4.01 | 6.31 | 5.55 | 1.96 | 7.47 | 3.72 | 1.12 | 2.04
CCAACTAGGTCACGAAAGGTCAAAGTCGAATGAC | 6.02 | 8.03 | 8.57 | 2.76 | 8.76 | 5.44 | 2.87 | 3.88
CAAACTAGGTCAAGTGGTCAAAGTCCGCTTCCCG | 4.26 | 4.95 | 5.48 | 1.85 | 3.76 | 3.16 | 1.43 | 1.08
GCAGACAGTTGAAACGCAGGTAACTCAGGGTGGC | -0.639 | 0.0568 | -0.397 | -0.408 | 0.339 | 0.919 | -0.565 | -0.832
AGACAAAGTTCACTAGGTAACGTAAGATTCAGCT | 3.8 | 4.72 | 5.53 | 4.31 | 3.69 | 2.09 | -0.00149 | 3.48
CGTCCAAGGTCGATGCTAGGTCAGTGAAAGCATT | 3.05 | 4.58 | 2.78 | 1.32 | 1.41 | 3.28 | 1.45 | 1.09
TCGAGTAGGTTACCAAGGGGGCATTCAGCTTTCT | 1.98 | 4.64 | 1.87 | 1.26 | 1.98 | 2.16 | 0.891 | 2.16

Sequence | PBM binding z-score [1] | PBM binding z-score [2] | PBM binding z-score [3] | PBM binding z-score [4] | PBM binding z-score [5] | PBM binding z-score [6] | PBM binding z-score [7] | PBM binding z-score [8]
TCTATTAGTGGATTAGGGCAACCGAAACAGCGGA | 0.492 | 0.384 | 0.643 | 1.06 | 0.49 | 0.449 | 0.4 | 0.393
CGTCCAAGGTCAATGCTAGGTCAGTGACAGCATT | 4.95 | 7.61 | 6.78 | 3.65 | 5.25 | 4.63 | 2.99 | 2.97
CGAACTTGGTCATCCAGGACAGTGAATACATTGA | 0.498 | 0.874 | 1.24 | 0.427 | 0.551 | 1.91 | 1.02 | 0.3
TCATATAGGTAAAGGTGAAAATCGAACGATATGA | 0.939 | 1.56 | 1.28 | 0.781 | 1.98 | 0.991 | -0.415 | -0.256
CTCGAAAGGTCGGTTGAGGAGAGTATACGGATAA | 1.66 | 2.45 | 2.43 | 0.577 | 1.74 | 4.2 | -0.262 | 0.602
CCTTACTGGTCACGAGGTTATAGCACGACGAGCG | 1.98 | 2.5 | 1.86 | 0.396 | 2.28 | 1.91 | 1.11 | 1.13
GGAACGAGGGCAAGTTGAGAGCAGAGTTTGATGG | 1.58 | 1.77 | 2.21 | 2.26 | 0.94 | 1.45 | 0.0177 | 1.66
CCTAGCAGGCCAGGGTCAATCAAGCATTTCGCTT | 2.92 | 3.32 | 2.33 | 0.381 | 4.06 | 3.05 | 0.553 | 1.07
CCGACTGGGGCAGAAAGGTTACTATACCATCCGG | 1.91 | 1.26 | 1.23 | -0.158 | 1.3 | 0.534 | -0.377 | -0.181
ATGCCAAGGTGATCGTGAGGTCGTTGATACTAAC | 1.42 | 2.12 | 0.718 | 0.41 | 1.52 | 3.54 | 2.25 | 2.53
TAACCAAGGTGAAGGTCGTTGATCCCTCTGTAGA | 1.83 | 1.4 | 1.38 | 0.174 | 1.87 | 2.32 | 0.878 | 0.809
CATACAGGGCCAGCTAGGCCAGAGTAGGGACGGC | -0.0405 | 0.0438 | 0.566 | -1.28 | -0.173 | -0.0247 | -0.492 | -0.491
GCAGATAGGTAATACAAGGTGAAAGTCCGATTGT | 0.807 | 0.57 | 0.471 | -0.0602 | 0.646 | 4.12 | 0.853 | 0.0811
CCTACTGGGCCATTCAGAGGTCATTTATCATATG | 3.73 | 3.91 | 2.73 | 1.47 | 3.27 | 3.12 | 1.45 | 4.04
TCGAGTAGGTTAGTCGGGACATTCAGCCAACATA | 0.0324 | -0.106 | 0.0152 | 0.327 | 0.107 | 1.39 | 0.328 | 0.0666
CCTACTGGGCCAAACAGGTCATTGATGCCGATAA | 2.13 | 1.56 | 1.36 | 0.175 | 1.38 | 1.39 | 0.0902 | 1.53
GCTAGGAGGACAAGGTCAGAGCTTTGTCCGTAGA | 3.1 | 3 | 3.49 | 0.861 | 2.29 | 2.83 | 1.21 | 0.639
ACTGGGAGGACAAAGGTCAGAGCTACGCCAGTGA | 4.78 | 6.22 | 5.14 | 1.06 | 5.47 | 3.85 | 1.25 | 1.41
AGTATGAGGTTATACGTAGATCAGGGAAGAAAGT | 0.828 | 1.81 | 1.26 | 1.67 | 2.18 | 2.4 | 0.869 | 0.823
